Measurements from PubChem BioAssay AID1662 (Broad Institute, 2009).
Out of some 300,000 compounds screened, about 4,000 (1.3%) were called active. This excerpt belongs to a sample that is enriched for actives. Unmarked numbers belong to inactive results.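 The calls were made as follows: active = mean replicate score, as percent of positive control median, at least 50; inconclusive = mean below 50 but one replicate at or above 50; inactive = mean and every replicate below 50.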

Assay: kanamycin survival loss of SKKanGAS strain – BacTiter-Glo luminescence, streptokinase expression inhibitor project, primary screen (AID 1662);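 also: strain carries kanamycin resistance gene driven by streptokinase promoter and grows in 40 µg/ml kanamycin; loss of luminescence reflects streptokinase promoter inhibition or plain growth inhibition; 0% = median of DMSO wells and 100% = positive control at its reference dose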
Details: S. pyogenes SKKanGAS, kanamycin growth, 6 h, at 7.5 µM, active compounds read high

Compared with `Cn1ncc2c(NNC(=O)Cc3cccc4ccccc34)ncnc21`, `COc1ccc(Nc2ncnc3sc(-c4ccccc4)cc23)c(OC)c1` is higher in inhibition: -0.379% for the first, 17.7% for the second.

Going from `COC(=O)CNS(=O)(=O)c1ccc(Cc2ccc(S(=O)(=O)NCC(=O)OC)cc2)cc1` to `CCCCC(NS(=O)(=O)c1ccc(C)cc1)C(=O)Oc1ccc2c3c(c(=O)oc2c1)CCC3` (stereo not drawn), the inhibition rises from 0.851% to 8.5%.

Going from `CCN(CC(=O)Nc1cc(Cl)ccc1C)C(=O)CN1C(=O)NC2(CCCC2)C1=O` to `CCOC(=O)C1(Cc2ccccc2C)CCCN(C(=O)CN2C(=O)CSC2=O)C1` (stereo not drawn), the inhibition falls from 9.28% to 5.85%.

Going from `O=C(O)c1ccccc1NC(=S)NC(NC(=O)c1ccccc1[N+](=O)[O-])C(Cl)(Cl)Cl` (stereo not drawn) to `COc1ccc(C(=O)NNC(=S)NC(=O)c2ccccc2[N+](=O)[O-])cc1`, the inhibition rises from -2.95% to -1.63%.

Compared with `Cc1cccc(NC(=O)Nc2nnc(-c3ccccc3)o2)c1`, `O=C(Nc1cccc(Cl)c1)Nc1nnc(-c2ccccc2)o1` is lower in inhibition: 15% for the first, 5.48% for the second.

Compared with `Cc1ccnc2nc(C(=O)Nc3nnc(-c4ccccc4)o3)nn12`, `CC(=O)Nc1cccc(C(=O)OCC(=O)Nc2nnc(-c3ccccc3)o2)c1` is higher in inhibition: 1.08% for the first, 13.3% for the second.

Going from `CCn1c2ccccc2c2cc(NC(=O)COC(=O)c3ccccc3Br)ccc21` to `COc1cc(NC(=O)c2cccs2)ccc1NC(=O)c1ccccc1Cl`, the inhibition rises from 2.54% to 3.93%.

Going from `O=C(COC(=O)CSc1nnc(-c2ccc(Cl)cc2)o1)Nc1cc(Cl)cc(Cl)c1` to `O=C(NCCc1ccccn1)c1cc(-c2ccc(Cl)cc2)nc2ccccc12`, the inhibition falls from 3.37% to 1.78%.

Going from `COc1ccc(-c2cc(=O)oc3cc(OC(C)C(=O)Nc4ccc(CN5CCOCC5)cc4)ccc23)cc1` (stereo not drawn) to `COc1ccc(-n2c(SCC(=O)Nc3ccc4c(c3)OCO4)nnc2C(C)N2CCCCC2)cc1` (stereo not drawn), the inhibition falls from 15.3% to -5.05%.

Compared with `COCCCNC(=O)C1CC(=O)N(CCc2ccc(F)cc2)C1` (stereo not drawn), `CCOC(=O)CSc1nnc(NC(=O)C2CC(=O)N(c3ccc(F)cc3)C2)s1` (stereo not drawn) is higher in inhibition: 1.79% for the first, 39.8% for the second.

First: CC(C)(C)NC(=O)c1cccc(NC(=O)Cc2ccc(Br)cc2)c1
Second: CC(=O)c1cccc(NC(=O)C2CCN(C(=O)c3ccccc3Cl)CC2)c1
The inhibition of the first is higher: 0.415% for the first, -0.79% for the second.

First: CNC(=S)NNC(=O)c1ccc(N(C)C)cc1
Second: CCCCCC(=O)NC(=S)NNC(=O)c1ccc([N+](=O)[O-])cc1
The inhibition of the first is lower: -13.5% for the first, 21.9% for the second.

First: COc1ccc(C(=O)NC(=S)NNC(=O)CCc2ccccc2)cc1
Second: CCOc1ccc(C(=O)Nc2c3c(nn2-c2ccccc2)CS(=O)(=O)C3)cc1
The inhibition of the first is higher: 9.14% for the first, 1.84% for the second.

First: O=C(NCC(c1cccs1)N1CCOCC1)c1cc(-c2ccccn2)nc2ccccc12 (stereo not drawn)
Second: O=C(O)c1ccccc1CSc1nc2ccccc2s1
The inhibition of the first is lower: -7.21% for the first, 38.1% for the second.

Compared with `CC(=O)N1CCOc2ccc(S(=O)(=O)N3CCN(c4cccc(C(F)(F)F)c4)CC3)cc21`, `CCN(CC)S(=O)(=O)c1ccc(N2CCOCC2)c(NC(=O)C2COc3ccccc3O2)c1` (stereo not drawn) is higher in inhibition: 2.46% for the first, 2.77% for the second.

First: COc1ccc(N2CCC(CNC(=S)Nc3c(C)cccc3C)C2)cc1 (stereo not drawn)
Second: COc1ccc(C2CC(c3cccs3)=NN2c2ccccc2)cc1 (stereo not drawn)
The inhibition of the first is lower: -4.36% for the first, 11.6% for the second.

Compared with `Cc1ccc(CN2CCC(N3CCC(C(=O)NCC4CCCO4)CC3)CC2)o1` (stereo not drawn), `Cc1ccc(C)c(C(C)NC(=O)C2CCCO2)c1` (stereo not drawn) is lower in inhibition: 4.3% for the first, 1.89% for the second.

Compared with `CC(=O)Nc1nc(N(C)C)nc(N(C)C)n1`, `CCn1c(NC(=O)c2nn(C)cc2Br)nc2ccccc21` is lower in inhibition: 2.59% for the first, -1.42% for the second.

Going from `Cc1ccc(-c2nc3ccccc3[nH]2)cc1NC(=O)c1sc2ccccc2c1Cl` to `O=C(/C=C/c1ccco1)Nc1cccc(-c2nc3ccccc3[nH]2)c1`, the inhibition rises from 4.45% to 16.2%.

First: O=C(NC1CC1)c1ccc(-c2ccccc2)cc1
Second: Cn1c(-c2ccc(C(=O)c3ccccc3)s2)nc2ccccc21
The inhibition of the first is higher: 1.81% for the first, -1.65% for the second.

Compared with `O=C(CC1SC(=Nc2ccccc2F)N(CCN2CCOCC2)C1=O)Nc1ccc(F)cc1F` (stereo not drawn), `O=C1OC(OC(=O)c2ccccc2Br)C(N2CCOCC2)=C1Cl` (stereo not drawn) is higher in inhibition: -5.01% for the first, 35.8% for the second.

Compared with `O=C(CC1CCCCC1)Nc1c2c(nn1-c1ccc(F)cc1)CS(=O)(=O)C2`, `COc1ccc2sc(N(CCCN(C)C)C(=O)c3ccc(S(=O)(=O)N(C)C4CCCCC4)cc3)nc2c1` is higher in inhibition: -9.45% for the first, -0.457% for the second.

First: O=C(CN(c1cccc(Cl)c1)S(=O)(=O)c1ccccc1)NN=C1CCCC1
Second: O=C(O)CCN(Cc1ccccc1)S(=O)(=O)c1c(Cl)cccc1Cl
The inhibition of the first is lower: 6.57% for the first, 8.43% for the second.

Compared with `CSc1ncccc1C(=O)NCc1ccccc1Cl`, `COc1cc2ccccc2cc1C(=O)Nc1ccncc1` is lower in inhibition: -1.26% for the first, -4.59% for the second.

Going from `CNC(=O)c1nnn(-c2ccccc2)c1C(=O)NC` to `Cn1sc(NC(=O)c2ccccc2)nc1=O`, the inhibition falls from 3% to 1.73%.

Going from `O=C(C[n+]1ccccc1)N/N=C/c1ccc(O)cc1` to `CN(C)c1ccc(/C=N/N(Cc2ccccc2)c2ccccc2)cc1`, the inhibition rises from -9.65% to -5.9%.

Compared with `CC(C)COC(=O)n1c(=O)oc2ccc(S(=O)(=O)N3CCCCC3)cc21`, `CC(C)Oc1ccc(S(=O)(=O)N2CCOCC2)cc1NC(=O)C1CSC2(C)CCC(=O)N12` (stereo not drawn) is higher in inhibition: -4.31% for the first, 12% for the second.

Compared with `COc1ccc(Cl)cc1N(CC(=O)N1CCCCC1)S(C)(=O)=O`, `CCOC(=O)C1(Cc2cccc(OC)c2)CCCN(C(=O)CCSC)C1` (stereo not drawn) is higher in inhibition: -8.05% for the first, 1.89% for the second.

Compared with `O=C(/C=C/c1cccc([N+](=O)[O-])c1)N1CCN(Cc2ccccc2)CC1`, `O=[N+]([O-])c1ccc(N(CCO)Cc2ccccc2)c([N+](=O)[O-])c1` is higher in inhibition: 2.48% for the first, 4.42% for the second.

Going from `O=c1c([N+](=O)[O-])cc(C(F)(F)F)cn1Cc1cccc(Cl)c1` to `Cc1[nH]n(-c2ccccc2)c(=O)c1CCOC(=O)c1ccc(C(F)(F)F)cc1`, the inhibition rises from -8.03% to 3.86%.

Compared with `O=C(c1cccs1)C1C(c2ccc(Br)cc2)NC(=S)NC1(O)C(F)(F)F` (stereo not drawn), `O=C(c1ccccc1)N1N=C(c2ccccc2O)CC1c1ccc(Br)cc1` (stereo not drawn) is higher in inhibition: -1.18% for the first, 18.1% for the second.

First: CCCNC(=O)CCn1cc(-c2ccc(OC)cc2)nc1CCN
Second: COc1ccc(CCNC(=O)COC(=O)Cc2cc(OC)c(OC)c(OC)c2)cc1
The inhibition of the first is lower: -0.358% for the first, 1.27% for the second.

Going from `c1ccc2c(c1)OCC(CNc1ncnc3nc[nH]c13)O2` (stereo not drawn) to `Cc1ccc(CNCc2ccc3c(c2)OCO3)c(C)c1`, the inhibition rises from 0.403% to 0.677%.

Compared with `O=C(O)c1ccc(NS(=O)(=O)c2ccc3c(c2)C(=O)c2cc(S(=O)(=O)Nc4ccc(C(=O)O)cc4)ccc2-3)cc1`, `Cc1ccc(S(=O)(=O)NCCc2nnc3ccc(SCc4cccnc4)nn23)cc1` is lower in inhibition: 7.11% for the first, 4.92% for the second.

First: Cc1cccc(-n2c(SCC(N)=O)nc3c(c2=O)C2(CCCCC2)Cc2ccccc2-3)c1
Second: COc1cccc(N(C(=O)c2snc(C(N)=O)c2N)C(C(=O)NCC2CCCO2)c2c[nH]c3ccccc23)c1 (stereo not drawn)
The inhibition of the first is higher: 13.1% for the first, 3.94% for the second.

Going from `N#C/C(=C(/O)COc1cccc2ccccc12)c1nc2ccccc2[nH]1` to `Cc1ccccc1C(=O)OC1OC(=O)C(Cl)=C1Nc1ccccc1` (stereo not drawn), the inhibition falls from 7.13% to 3.76%.

Compared with `CN1CCC(CN)(N2CCN(c3ccccc3)CC2)CC1`, `CN(C)CCCNC(=S)N1CCN(c2nc(-c3ccccc3)cs2)CC1` is higher in inhibition: -3.22% for the first, -0.915% for the second.

Going from `NNc1nc2c(Cl)cccc2s1` to `O=S(=O)(NCC1CC1)c1ccc(F)c(Cl)c1`, the inhibition rises from -7.59% to -1.69%.

Compared with `Cc1nc2nc(C)c(NS(=O)(=O)c3ccc(C(C)(C)C)cc3)c(=O)n2[nH]1`, `CCN1CC(CN(C)Cc2nc(-c3ccc(Cl)cc3)no2)CC1=O` (stereo not drawn) is lower in inhibition: 19.7% for the first, 1.31% for the second.

Going from `C=CCNC(=O)c1ccc2c3n(nc2c1)-c1ccc(C)cc1CO3` to `CCOc1ccccc1NC(=O)C12CC3CC(C1)CC(c1ccc(C)cc1)(C3)C2`, the inhibition rises from -8.54% to 20.1%.

First: CCCC(=O)NC(Nc1ccccc1OC)C(Cl)(Cl)Cl (stereo not drawn)
Second: Cc1nc2cc(C(F)(F)F)ccc2n1CCNc1nc(-c2cc(Cl)c(N)c(Cl)c2)cs1
The inhibition of the first is lower: 1.6% for the first, 34.8% for the second.

Going from `N#C/C(=C(\O)C(F)(F)F)c1nnc2n1CCCCC2` to `CCCc1cc(=O)[nH]c2nnc(SCC(=O)Nc3nnc(SCC)s3)n12`, the inhibition rises from 7.62% to 15.3%.

In the case of `O=C(COC(=O)c1ccc(Oc2ccccc2)cc1)Nc1nnc(-c2ccccc2)o1`, the inhibition is reported as 79.8% (active).
In the case of `O=C(COC(=O)c1ccccc1Br)Nc1nnc(-c2ccccc2)o1`, the inhibition is reported as 72.3% (active).
With `O=C(Nc1nnc(-c2ccc(Cl)cc2)o1)c1ccccc1Br` the inhibition was 93.9% (active).
With `CC(=O)NC(=S)NNC(=O)c1ccc(Br)cc1` the inhibition was 79% (active).
In the case of `COc1ccc(C(=O)NNC(=S)NC(=O)c2ccccc2)cc1`, the inhibition is reported as 91.7% (active).
For `O=C(Nc1cccc(-c2nc3ccccc3[nH]2)c1)c1ccc(C(=O)Nc2cccc(-c3nc4ccccc4[nH]3)c2)cc1`, the inhibition was 64% (active).
In the case of `COc1ccccc1OCC(=O)Nc1c2c(nn1-c1ccc(F)cc1)CS(=O)(=O)C2`, the inhibition is reported as 74.3% (active).
For `Oc1ccc(/C=N/N(Cc2ccccc2)c2ccccc2)cc1`, the inhibition was 77.6% (active).
With `CCN(CC)S(=O)(=O)c1ccc(N2CCOCC2)c(NC(=O)C2CSC3(C)CCC(=O)N23)c1` (stereo not drawn) the inhibition was 52.3% (active).
In the case of `O=[N+]([O-])/C=C/c1ccc2c(ccn2Cc2ccccc2)c1`, the inhibition is reported as 81% (active).
For `c1ccc(-c2cc3c(NCC4COc5ccccc5O4)ncnc3s2)cc1` (stereo not drawn), the inhibition was 74.2% (active).
In the case of `N#C/C(=C(/O)Cc1cccc2ccccc12)c1nc2ccccc2s1`, the inhibition is reported as 79.1% (active).
In the case of `CC(C)CC[n+]1ccn(C2=C([O-])c3ccccc3C(=O)/C2=N\S(=O)(=O)c2ccccc2)c1`, the inhibition is reported as 62.6% (active).
For `Cc1ccc(NC2=C(Cl)C(=O)OC2OC(=O)c2ccccc2C)cc1` (stereo not drawn), the inhibition was 66% (active).
For `CC[C@H]1OC(=O)[C@H](C)[C@@H](O[C@H]2C[C@@](C)(OC)[C@@H](O)[C@H](C)O2)[C@H](C)[C@@H](O[C@@H]2O[C@H](C)C[C@H](N(C)C)[C@H]2O)[C@](C)(O)C[C@@H](C)[C@@H]2N[C@@H](COCCOC)O[C@H]([C@H]2C)[C@]1(C)O`, the inhibition was 106% (active).
With `CCCn1c(NC(=O)C23CC4CC(CC(O)(C4)C2)C3)nc2ccccc21` the inhibition was 54.4% (active).
In the case of `Cn1c(NC(=O)c2ccccc2)nc2ccccc21`, the inhibition is reported as 51.2% (active).
With `COc1cc2ccccc2cc1C(=O)Nc1ccc(NC(=O)c2cccs2)cc1` the inhibition was 64.7% (active).
With `Oc1ccccc1C1=NN(c2ccccc2)C(c2ccccc2)C1` (stereo not drawn) the inhibition was 93.5% (active).
